Results reported in article PMC7862700, “An all-to-all approach to the identification of sequence-specific readers for epigenetic DNA modifications on cytosine”.

Assays:
Test in all cases: DAPPL (digital affinity profiling via proximity ligation, sequencing); 10 mM Tris-HCl pH 7.5, 50 mM NaCl, 1 mM DTT, 4% glycerol, room temperature, 30 min; GST-TFs on glutathione beads, 16-mer random dsDNA library, 0.1% formaldehyde crosslink after washing; high values mean tight binding
FEV = target: T1, FEV (Homo sapiens, UniProt Q99581 1-238); conditions: protein: recombinant; tags: N-terminal GST; dsDNA, one strand shown
T1 sequence: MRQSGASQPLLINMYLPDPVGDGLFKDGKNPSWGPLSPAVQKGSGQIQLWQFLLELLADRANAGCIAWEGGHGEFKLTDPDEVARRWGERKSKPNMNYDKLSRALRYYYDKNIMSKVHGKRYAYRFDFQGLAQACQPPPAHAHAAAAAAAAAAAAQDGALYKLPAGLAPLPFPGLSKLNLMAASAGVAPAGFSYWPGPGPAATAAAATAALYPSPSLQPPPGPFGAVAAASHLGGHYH
Procedure, shortened: (§1)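 Yeast served to express human transcription factors as GST fusions, which were then captured on glutathione beads and labelled with DNA barcodes. Pooled with a tag-only sample, they were incubated with 200 nmole of a 16-mer random double-stranded DNA library for 30 min at room temperature in Tris/NaCl/DTT/glycerol buffer, washed, crosslinked with 0.1% formaldehyde, ligated by proximity, amplified by PCR and sequenced. Dividing each hexamer's read frequency for a factor by its frequency for the tag-only sample gives the binding signal.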

ETV5 = ETV5 (Homo sapiens, UniProt P41161 1-510); conditions: protein: recombinant; tags: N-terminal GST; dsDNA, one strand shown
ETV5, sequence (P41161 whole entry): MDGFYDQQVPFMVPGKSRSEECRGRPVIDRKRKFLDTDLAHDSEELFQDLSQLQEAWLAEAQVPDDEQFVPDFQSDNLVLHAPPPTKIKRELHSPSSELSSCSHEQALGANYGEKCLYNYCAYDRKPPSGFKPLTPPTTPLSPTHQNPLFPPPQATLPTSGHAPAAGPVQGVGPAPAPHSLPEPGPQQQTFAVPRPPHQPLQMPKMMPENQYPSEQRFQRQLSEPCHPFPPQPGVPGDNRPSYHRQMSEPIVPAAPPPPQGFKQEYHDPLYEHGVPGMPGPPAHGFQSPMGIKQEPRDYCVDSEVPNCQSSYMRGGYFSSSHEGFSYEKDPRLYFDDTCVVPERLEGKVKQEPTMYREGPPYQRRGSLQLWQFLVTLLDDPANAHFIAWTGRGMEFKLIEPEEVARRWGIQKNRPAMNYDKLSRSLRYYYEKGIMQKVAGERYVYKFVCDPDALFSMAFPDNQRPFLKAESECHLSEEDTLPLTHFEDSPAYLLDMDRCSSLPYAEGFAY
Procedure, shortened: as §1

HSF1 = HSF1 (Homo sapiens, UniProt Q00613 1-529); conditions: protein: recombinant; tags: N-terminal GST; chain copies: 3; dsDNA, one strand shown
HSF1, sequence (Q00613 whole entry): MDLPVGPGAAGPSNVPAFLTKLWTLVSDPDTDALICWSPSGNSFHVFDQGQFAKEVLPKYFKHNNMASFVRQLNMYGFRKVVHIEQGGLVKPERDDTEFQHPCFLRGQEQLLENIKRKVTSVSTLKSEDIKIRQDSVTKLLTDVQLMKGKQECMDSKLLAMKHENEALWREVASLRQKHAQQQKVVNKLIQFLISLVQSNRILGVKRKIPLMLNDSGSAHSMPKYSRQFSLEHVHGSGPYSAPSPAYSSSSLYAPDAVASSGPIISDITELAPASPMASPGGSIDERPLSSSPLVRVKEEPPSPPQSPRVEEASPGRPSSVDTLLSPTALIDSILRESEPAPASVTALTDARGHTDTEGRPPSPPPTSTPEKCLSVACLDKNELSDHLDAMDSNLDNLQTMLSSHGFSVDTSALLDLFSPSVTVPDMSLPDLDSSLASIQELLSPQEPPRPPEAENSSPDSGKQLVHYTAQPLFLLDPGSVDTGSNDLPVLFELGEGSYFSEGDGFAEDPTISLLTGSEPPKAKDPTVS
Procedure, shortened: as §1

SPIC = target: T2, SPIC (Homo sapiens, UniProt Q8N5J4 1-248); conditions: protein: recombinant; tags: N-terminal GST; dsDNA, one strand shown
T2 sequence: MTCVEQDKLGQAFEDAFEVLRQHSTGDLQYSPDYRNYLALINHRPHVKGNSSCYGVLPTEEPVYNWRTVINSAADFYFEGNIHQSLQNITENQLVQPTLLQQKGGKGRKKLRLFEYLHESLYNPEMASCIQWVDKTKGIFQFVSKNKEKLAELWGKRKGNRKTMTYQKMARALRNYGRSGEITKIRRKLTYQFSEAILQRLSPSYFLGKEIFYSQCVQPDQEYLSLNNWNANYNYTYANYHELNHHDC
Procedure, shortened: as §1

ELF4 = ELF4 (Homo sapiens, UniProt Q99607 1-663); conditions: protein: recombinant; tags: N-terminal GST; dsDNA, one strand shown
ELF4, sequence (Q99607 whole entry): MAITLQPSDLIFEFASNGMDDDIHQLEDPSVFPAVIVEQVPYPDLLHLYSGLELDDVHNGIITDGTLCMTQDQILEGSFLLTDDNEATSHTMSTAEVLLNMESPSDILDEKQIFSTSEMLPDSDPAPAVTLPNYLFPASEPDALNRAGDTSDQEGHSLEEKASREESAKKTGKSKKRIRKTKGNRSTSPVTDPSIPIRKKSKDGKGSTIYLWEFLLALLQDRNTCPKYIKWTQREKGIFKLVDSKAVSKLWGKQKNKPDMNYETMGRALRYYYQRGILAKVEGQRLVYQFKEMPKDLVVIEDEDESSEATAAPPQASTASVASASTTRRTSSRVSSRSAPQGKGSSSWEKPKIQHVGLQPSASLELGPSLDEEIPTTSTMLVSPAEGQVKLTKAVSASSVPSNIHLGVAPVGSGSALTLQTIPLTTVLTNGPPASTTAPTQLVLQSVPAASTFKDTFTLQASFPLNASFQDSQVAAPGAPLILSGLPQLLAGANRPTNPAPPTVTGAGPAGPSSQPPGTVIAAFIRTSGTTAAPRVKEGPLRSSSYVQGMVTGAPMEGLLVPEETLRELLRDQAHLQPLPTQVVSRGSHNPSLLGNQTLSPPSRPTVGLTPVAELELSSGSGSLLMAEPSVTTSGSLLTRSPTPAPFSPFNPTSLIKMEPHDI
Procedure, shortened: as §1

ELK4 = target: T3, ELK4 (Homo sapiens, UniProt P28324-2 1-405); conditions: protein: recombinant; tags: N-terminal GST; dsDNA, one strand shown
T3 sequence: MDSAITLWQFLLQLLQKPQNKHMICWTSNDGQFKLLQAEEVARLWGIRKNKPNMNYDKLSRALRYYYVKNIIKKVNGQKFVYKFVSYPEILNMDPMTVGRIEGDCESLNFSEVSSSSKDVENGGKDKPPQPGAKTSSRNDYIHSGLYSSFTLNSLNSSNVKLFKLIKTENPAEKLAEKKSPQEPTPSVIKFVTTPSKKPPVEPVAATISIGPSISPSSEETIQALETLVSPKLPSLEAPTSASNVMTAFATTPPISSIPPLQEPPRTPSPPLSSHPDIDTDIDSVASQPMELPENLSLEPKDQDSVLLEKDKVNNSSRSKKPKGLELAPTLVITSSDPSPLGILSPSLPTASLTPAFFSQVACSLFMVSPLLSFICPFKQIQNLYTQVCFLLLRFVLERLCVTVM
Procedure, shortened: as §1

ETV2 = target: T4, ETV2 (Homo sapiens, UniProt O00321 1-342); conditions: protein: recombinant; tags: N-terminal GST; dsDNA, one strand shown
T4 sequence: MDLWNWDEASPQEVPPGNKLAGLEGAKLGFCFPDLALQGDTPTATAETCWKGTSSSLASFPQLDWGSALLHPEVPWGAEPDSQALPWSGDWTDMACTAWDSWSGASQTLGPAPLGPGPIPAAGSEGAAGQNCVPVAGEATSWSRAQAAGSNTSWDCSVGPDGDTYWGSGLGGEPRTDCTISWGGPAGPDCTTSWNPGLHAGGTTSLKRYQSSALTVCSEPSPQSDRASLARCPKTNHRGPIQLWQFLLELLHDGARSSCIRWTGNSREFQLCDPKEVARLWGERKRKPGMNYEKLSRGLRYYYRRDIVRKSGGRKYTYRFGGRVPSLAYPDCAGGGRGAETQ
Procedure, shortened: as §1

ELF3 = target: T5, ELF3 (Homo sapiens, UniProt P78545 1-371); conditions: protein: recombinant; tags: N-terminal GST; dsDNA, one strand shown
T5 sequence: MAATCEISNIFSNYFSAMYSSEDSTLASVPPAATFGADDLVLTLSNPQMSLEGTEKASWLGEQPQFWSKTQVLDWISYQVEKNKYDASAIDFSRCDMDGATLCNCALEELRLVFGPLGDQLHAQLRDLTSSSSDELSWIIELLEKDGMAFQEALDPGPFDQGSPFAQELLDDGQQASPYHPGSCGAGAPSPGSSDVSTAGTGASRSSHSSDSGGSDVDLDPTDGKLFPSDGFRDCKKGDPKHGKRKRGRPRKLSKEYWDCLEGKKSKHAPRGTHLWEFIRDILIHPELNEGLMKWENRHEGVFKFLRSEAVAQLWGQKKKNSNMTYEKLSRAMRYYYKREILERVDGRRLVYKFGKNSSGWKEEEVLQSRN
Procedure, shortened: as §1

ETV1 = ETV1 (Homo sapiens, UniProt P50549 1-477); conditions: protein: recombinant; tags: N-terminal GST; dsDNA, one strand shown
ETV1, sequence (P50549 whole entry): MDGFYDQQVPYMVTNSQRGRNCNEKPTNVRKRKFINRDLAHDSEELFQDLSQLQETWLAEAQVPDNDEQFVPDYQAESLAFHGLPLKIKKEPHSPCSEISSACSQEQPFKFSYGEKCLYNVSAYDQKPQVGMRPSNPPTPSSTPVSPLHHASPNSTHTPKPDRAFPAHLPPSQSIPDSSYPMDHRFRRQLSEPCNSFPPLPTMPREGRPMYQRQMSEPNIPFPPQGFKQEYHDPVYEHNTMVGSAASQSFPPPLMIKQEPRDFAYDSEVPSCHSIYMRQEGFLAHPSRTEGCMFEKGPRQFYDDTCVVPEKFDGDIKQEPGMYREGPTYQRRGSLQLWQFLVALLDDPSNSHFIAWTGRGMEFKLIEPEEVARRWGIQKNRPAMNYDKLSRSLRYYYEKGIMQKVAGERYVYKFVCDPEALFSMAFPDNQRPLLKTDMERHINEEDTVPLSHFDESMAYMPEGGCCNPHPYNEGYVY
Procedure, shortened: as §1

ERF = target: T6, ERF (Homo sapiens, UniProt P50548 1-548); conditions: protein: recombinant; tags: N-terminal GST; dsDNA, one strand shown
T6 sequence: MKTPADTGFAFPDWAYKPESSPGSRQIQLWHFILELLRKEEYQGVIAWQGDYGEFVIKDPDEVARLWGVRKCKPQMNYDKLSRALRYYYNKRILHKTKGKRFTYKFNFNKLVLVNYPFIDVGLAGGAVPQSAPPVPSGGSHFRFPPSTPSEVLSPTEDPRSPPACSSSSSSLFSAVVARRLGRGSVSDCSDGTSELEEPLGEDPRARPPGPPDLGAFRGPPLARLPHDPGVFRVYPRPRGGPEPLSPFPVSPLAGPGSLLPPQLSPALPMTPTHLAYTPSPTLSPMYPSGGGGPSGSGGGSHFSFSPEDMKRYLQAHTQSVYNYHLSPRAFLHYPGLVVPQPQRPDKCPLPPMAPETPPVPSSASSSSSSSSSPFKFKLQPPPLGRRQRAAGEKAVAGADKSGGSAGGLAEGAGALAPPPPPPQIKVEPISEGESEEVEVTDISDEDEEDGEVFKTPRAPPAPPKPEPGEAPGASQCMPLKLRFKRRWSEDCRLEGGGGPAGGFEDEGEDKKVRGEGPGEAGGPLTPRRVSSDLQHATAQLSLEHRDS
Procedure, shortened: as §1

ETV3L = target: T7, ETV3L (Homo sapiens, UniProt Q6ZN32 1-361); conditions: protein: recombinant; tags: N-terminal GST; dsDNA, one strand shown
T7 sequence: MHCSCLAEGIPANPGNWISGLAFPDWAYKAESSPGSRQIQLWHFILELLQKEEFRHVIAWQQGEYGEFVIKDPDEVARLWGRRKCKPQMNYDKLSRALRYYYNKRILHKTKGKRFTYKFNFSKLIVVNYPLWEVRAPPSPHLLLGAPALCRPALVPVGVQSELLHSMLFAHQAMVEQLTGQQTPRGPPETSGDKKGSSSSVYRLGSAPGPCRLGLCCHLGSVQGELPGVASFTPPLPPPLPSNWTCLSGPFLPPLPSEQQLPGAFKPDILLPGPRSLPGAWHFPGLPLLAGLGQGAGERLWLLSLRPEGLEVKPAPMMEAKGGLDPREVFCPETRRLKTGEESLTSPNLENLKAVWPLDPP
Procedure, shortened: as §1

ETS2 = target: T8, ETS2 (Homo sapiens, UniProt P15036 1-469); conditions: protein: recombinant; tags: N-terminal GST; dsDNA, one strand shown
T8 sequence: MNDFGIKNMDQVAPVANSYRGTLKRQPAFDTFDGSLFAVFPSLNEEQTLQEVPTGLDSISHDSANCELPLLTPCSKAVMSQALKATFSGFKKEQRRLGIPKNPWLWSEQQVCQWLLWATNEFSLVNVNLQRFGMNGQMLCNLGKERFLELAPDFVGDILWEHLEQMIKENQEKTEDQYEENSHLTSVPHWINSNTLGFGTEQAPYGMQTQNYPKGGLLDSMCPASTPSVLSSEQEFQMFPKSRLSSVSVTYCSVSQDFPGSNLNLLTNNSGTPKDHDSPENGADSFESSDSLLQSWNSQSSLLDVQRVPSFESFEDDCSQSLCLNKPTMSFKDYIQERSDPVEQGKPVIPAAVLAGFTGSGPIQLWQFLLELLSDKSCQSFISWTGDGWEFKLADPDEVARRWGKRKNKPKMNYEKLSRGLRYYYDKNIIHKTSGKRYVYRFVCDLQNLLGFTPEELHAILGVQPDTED
Procedure, shortened: as §1

SPDEF = target: T9, SPDEF (Homo sapiens, UniProt O95238 1-335); conditions: protein: recombinant; tags: N-terminal GST; dsDNA, one strand shown
T9 sequence: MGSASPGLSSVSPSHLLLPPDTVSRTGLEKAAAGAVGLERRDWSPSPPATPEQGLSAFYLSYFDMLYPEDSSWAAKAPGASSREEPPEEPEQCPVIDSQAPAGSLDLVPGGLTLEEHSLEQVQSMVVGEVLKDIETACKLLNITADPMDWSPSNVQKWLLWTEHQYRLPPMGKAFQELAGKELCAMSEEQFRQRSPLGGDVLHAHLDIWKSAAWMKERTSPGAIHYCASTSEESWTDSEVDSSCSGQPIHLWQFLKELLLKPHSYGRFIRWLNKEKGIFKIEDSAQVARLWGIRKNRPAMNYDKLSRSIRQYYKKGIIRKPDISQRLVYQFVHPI
Procedure, shortened: as §1

ETV7 = target: T10, ETV7 (Homo sapiens, UniProt Q9Y603 1-341); conditions: protein: recombinant; tags: N-terminal GST; dsDNA, one strand shown
T10 sequence: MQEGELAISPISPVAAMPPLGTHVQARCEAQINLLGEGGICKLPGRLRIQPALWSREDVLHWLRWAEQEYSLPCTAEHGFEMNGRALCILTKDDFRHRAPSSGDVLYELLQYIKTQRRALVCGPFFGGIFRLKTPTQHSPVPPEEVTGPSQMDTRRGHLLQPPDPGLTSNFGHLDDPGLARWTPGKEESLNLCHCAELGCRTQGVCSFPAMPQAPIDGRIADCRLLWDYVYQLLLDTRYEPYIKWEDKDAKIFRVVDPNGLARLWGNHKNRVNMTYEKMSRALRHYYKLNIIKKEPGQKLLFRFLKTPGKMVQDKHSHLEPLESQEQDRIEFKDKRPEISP
Procedure, shortened: as §1

ELF5 = target: T11, ELF5 (Homo sapiens, UniProt Q9UKW6-2 1-255); conditions: protein: recombinant; tags: N-terminal GST; dsDNA, one strand shown
T11 sequence: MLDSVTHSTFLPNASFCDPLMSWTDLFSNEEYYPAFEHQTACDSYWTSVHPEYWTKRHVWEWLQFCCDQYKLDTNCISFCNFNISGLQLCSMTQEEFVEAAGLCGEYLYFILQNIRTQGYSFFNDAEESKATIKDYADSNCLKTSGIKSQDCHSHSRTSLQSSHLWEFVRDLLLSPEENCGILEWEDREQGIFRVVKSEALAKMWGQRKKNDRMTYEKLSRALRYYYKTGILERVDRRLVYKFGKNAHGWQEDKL
Procedure, shortened: as §1

ETV3 = target: T12, ETV3 (Homo sapiens, UniProt P41162-2 1-143); conditions: protein: recombinant; tags: N-terminal GST; dsDNA, one strand shown
T12 sequence: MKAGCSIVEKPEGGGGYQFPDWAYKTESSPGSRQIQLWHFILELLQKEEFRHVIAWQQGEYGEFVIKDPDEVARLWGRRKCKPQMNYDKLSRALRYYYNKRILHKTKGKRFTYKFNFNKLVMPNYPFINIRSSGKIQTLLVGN
Procedure, shortened: as §1

ETV6 = ETV6 (Homo sapiens, UniProt P41212 1-452); conditions: protein: recombinant; tags: N-terminal GST; dsDNA, one strand shown
ETV6, sequence (P41212 whole entry): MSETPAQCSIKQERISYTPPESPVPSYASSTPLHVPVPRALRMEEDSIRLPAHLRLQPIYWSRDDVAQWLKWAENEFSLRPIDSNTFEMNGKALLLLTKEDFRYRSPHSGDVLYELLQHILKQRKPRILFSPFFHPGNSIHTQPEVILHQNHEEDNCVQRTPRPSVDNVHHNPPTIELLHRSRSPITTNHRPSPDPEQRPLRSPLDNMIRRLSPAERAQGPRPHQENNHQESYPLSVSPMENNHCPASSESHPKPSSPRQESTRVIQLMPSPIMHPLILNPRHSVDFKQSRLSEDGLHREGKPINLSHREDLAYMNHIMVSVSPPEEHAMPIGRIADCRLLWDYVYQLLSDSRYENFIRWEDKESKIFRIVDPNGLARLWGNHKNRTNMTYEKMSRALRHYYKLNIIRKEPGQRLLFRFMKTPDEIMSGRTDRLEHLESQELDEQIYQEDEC
Procedure, shortened: as §1

In the case of CACCGA, the binding signal (FEV) is reported as 1.1 fold enrichment (6-mer frequency, TF over GST control), the binding signal (ETV5) is reported as 1.1 fold enrichment (6-mer frequency, TF over GST control) and the binding signal (HSF1) is reported as 1.06 fold enrichment (6-mer frequency, TF over GST control). The binding signal (SPIC) was 1.05 fold enrichment (6-mer frequency, TF over GST control), the binding signal (ELF4) was 1.08 fold enrichment (6-mer frequency, TF over GST control) and the binding signal (ELK4) was 1.13 fold enrichment (6-mer frequency, TF over GST control). For the same sequence, the binding signal (ETV2) was 1.1 fold enrichment (6-mer frequency, TF over GST control), the binding signal (ELF3) was 1.04 fold enrichment (6-mer frequency, TF over GST control) and the binding signal (ETV1) was 1.1 fold enrichment (6-mer frequency, TF over GST control). For the same sequence, the binding signal (ERF) was 1.05 fold enrichment (6-mer frequency, TF over GST control), the binding signal (ETV3L) was 1.02 fold enrichment (6-mer frequency, TF over GST control) and the binding signal (ETS2) was 1.12 fold enrichment (6-mer frequency, TF over GST control). The binding signal (SPDEF) was 1.04 fold enrichment (6-mer frequency, TF over GST control), the binding signal (ETV7) was 1.11 fold enrichment (6-mer frequency, TF over GST control) and the binding signal (ELF5) was 1.04 fold enrichment (6-mer frequency, TF over GST control). For the same sequence, the binding signal (ETV3) was 1.01 fold enrichment (6-mer frequency, TF over GST control) and the binding signal (ETV6) was 1.03 fold enrichment (6-mer frequency, TF over GST control).
